Screening results deposited in PubChem BioAssay by several laboratories.
ADAM17 inh: inhibits human ADAM17; recombinant ADAM17, EDANS/DABCYL FRET peptide cleavage; inhibition, % at 6.95 µM; actives 0.83% (n = 370,000); AID 720648; P78536;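 active means inhibition above the mean of compounds lying between control limits plus 3 SD, set per campaign, cut at about 8.5% in these data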
MPTP block: blocks calcium-induced mitochondrial swelling; isolated mouse mitochondria, Ca2+ swelling absorbance, 30 min; inhibition, % at 10 µM; actives 1.4% (n = 360,000); AID 602449;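 active means inhibition of 50% or more, scaled per plate between neutral and stimulator controls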
proKLK7 act: activators of human kallikrein-7 zymogen. P49862. purified proKLK7, EDANS-DABCYL substrate fluorescence; 100% is mature enzyme control, 0% vehicle. activation, % at 7 µM. actives 0.9% (n = 370,000). AID 652039;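 active means activation above the mean of all tested compounds plus 3 SD, computed per campaign excluding outliers beyond control limits, cut at about 13% in these data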
Pemphigus Ab inh: human desmoglein-3 autoantibody binding inhibition. P32926. DSG3-coupled beads, scFv-anti-DSG3-GFP binding, flow cytometry; active compounds read low. binding (percent of control), % at 10 µM. actives 0.48% (n = 310,000). AID 588358;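 active means binding more than 3 SD below its plate's average and above zero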;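 further: hits lower antibody fragment binding to DSG3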
Target sequence (P32926 whole entry, looked up, the tested form may be a part): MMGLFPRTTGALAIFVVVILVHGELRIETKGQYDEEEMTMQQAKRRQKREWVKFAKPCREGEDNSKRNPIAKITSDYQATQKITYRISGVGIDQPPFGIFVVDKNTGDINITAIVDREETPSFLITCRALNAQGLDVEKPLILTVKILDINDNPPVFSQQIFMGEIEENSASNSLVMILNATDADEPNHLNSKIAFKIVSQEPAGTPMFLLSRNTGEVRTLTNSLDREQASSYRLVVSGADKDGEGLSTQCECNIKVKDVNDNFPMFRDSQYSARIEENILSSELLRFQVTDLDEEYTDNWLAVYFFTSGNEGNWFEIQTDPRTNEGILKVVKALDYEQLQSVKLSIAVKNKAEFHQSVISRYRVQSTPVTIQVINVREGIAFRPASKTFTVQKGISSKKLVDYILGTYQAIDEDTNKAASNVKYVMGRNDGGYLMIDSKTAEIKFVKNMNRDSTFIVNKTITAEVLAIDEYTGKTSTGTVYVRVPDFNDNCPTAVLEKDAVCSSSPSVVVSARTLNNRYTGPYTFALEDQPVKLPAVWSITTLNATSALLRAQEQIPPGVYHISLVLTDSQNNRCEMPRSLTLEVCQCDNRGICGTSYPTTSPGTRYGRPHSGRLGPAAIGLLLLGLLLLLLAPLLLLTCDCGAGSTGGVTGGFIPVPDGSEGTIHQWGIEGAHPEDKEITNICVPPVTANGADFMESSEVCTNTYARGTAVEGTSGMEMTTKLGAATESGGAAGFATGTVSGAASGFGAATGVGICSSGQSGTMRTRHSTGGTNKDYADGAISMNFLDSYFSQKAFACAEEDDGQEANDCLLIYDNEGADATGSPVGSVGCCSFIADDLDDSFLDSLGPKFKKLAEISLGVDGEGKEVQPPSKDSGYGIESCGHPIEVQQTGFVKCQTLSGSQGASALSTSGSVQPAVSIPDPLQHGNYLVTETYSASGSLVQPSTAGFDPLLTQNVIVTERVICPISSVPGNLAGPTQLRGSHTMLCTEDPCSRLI
ADAM10 inh: inhibits human ADAM10. actives 0.62% (n = 370,000). recombinant ADAM10, EDANS/DABCYL FRET peptide cleavage, 3 h. AID 720582. O14672. inhibition, % at 7 µM;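 active means inhibition above a per-campaign cutoff equal to the mean of compounds falling between control-based bounds plus 3 SD, cut at about 20% in these data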
rCAG binder: r(CAG) repeat RNA binding. actives 1.3% (n = 370,000). inhibition, % at 3 µM. TO-PRO-1 dye displacement fluorescence. AID 651821;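 active means inhibition above the plate cutoff, the mean of all test compounds on that plate plus 3 SD, cut at about 35% in these data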;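 further: higher means more dye released from RNA so lower well fluorescence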
MPTP counter: membrane potential counter-screen of mitochondrial pore inhibitors; actives 78% (n = 5,000); isolated mitochondria, Rhodamine 123 fluorescence; shares compounds with MPTP block; inhibition, % at 10 µM; in the data active means inhibition above about 22%
MPTP abs DR: dose response confirmation of mitochondrial permeability transition pore inhibitors; shares compounds with MPTP block; isolated mitochondria swelling, absorbance; IC50, µM; actives 58% (n = 780); AID 651561; in the data active means IC50 below about 20 µM
MPTP cs DR: MPTP inhibitor counter-screen activity, dose response. actives 49% (n = 780). shares compounds with MPTP block. IC50, µM. isolated mitochondria counterscreen, fluorescence read-out; in the data active means IC50 below about 80 µM
Numbers stand for hits; 0 = inactive; - = no result given. Only some compounds are listed: those with a hit (about 4.7% of all), similar ones and a draw of the others.

SMILES	ADAM17 inh	MPTP block	proKLK7 act	Pemphigus Ab inh	ADAM10 inh	rCAG binder	MPTP counter	others
O=C(CSc1nc2ccc(Cl)cc2[nH]1)Nc1ccc2c(c1)CCC2	0	0	0	0	0	0	-
Cc1ccc(C)c(Oc2cc(NC(=O)CCCn3nc(C)c([N+](=O)[O-])c3C)cc([N+](=O)[O-])c2)c1	0	94	0	0	0	0	75
O=C(c1ccc(S(=O)(=O)c2ccc(F)cc2)c([N+](=O)[O-])c1)N1CCCCCC1	0	78.3	0	0	0	0	67.8
CC1(C)OC(=O)C2=C(C[C@@H](C3CC3)O[C@@H]2C2CC2)O1	0	0	0	-	0	0	-
CCc1ccc(OCC(=O)NC(NC(=S)Nc2ccccc2C)C(Cl)(Cl)Cl)cc1 (centres undefined)	0	81	0	0	0	0	87
CCN(CC)C(=O)CSc1nc2ccccc2c(=O)[nH]1	0	66.0	0	0	0	0	0	MPTP abs DR=0;MPTP cs DR=0
COc1ccc(-c2nc(-c3ccc4c(c3)OCO4)[nH]c2-c2ccc(OC)cc2)cc1	0	69.4	0	0	0	0	69.2
CCOC(=O)C(C)On1c(-c2ccc(Cl)cc2)nc2ccc([N+](=O)[O-])cc21 (centres undefined)	0	89	0	0	0	0	108
O=C(NCc1ccccc1F)C1C2C=CC3(CN(Cc4ccccc4)C(=O)C13)O2 (centres undefined)	0	-	0	-	0	0	-
Cc1ccc2nc3c(c(Nc4ccc5c(c4)OCCO5)c2c1)CCC3	0	54	0	0	0	0	76
COc1ccccc1NS(=O)(=O)c1ccc(NN=C2CCCC2)c([N+](=O)[O-])c1	0	60	0	0	0	0	47
Cc1ccc2nc3c(c(Nc4ccc(O)cc4)c2c1)CCC3	0	0	0	0	0	0	-
COc1ccc(Cc2nnc(NS(=O)(=O)c3ccc(NC(C)=O)cc3)s2)cc1	0	0	0	-	0	0	-
CCCSc1nnc(NC(=O)CCc2ccccc2)s1	0	0	0	0	0	0	-
CN(C)C(=O)CSc1nc2ccccc2c(=O)[nH]1	0	0	0	0	0	0	-
Cc1ccc(S(=O)(=O)N2CCCc3nc(C)c(C)cc32)cc1	0	-	0	-	0	0	-
O=[N+]([O-])c1ccc(N2CCOCC2)cc1O	0	0	0	0	0	0	-
COc1cc(C(=O)Nc2ccc3c(c2)nc(C)n3C)cc(OC)c1OC	0	0	0	0	0	0	-
CCC(C(=O)NCc1ccco1)N(C(=O)CNS(=O)(=O)c1ccccc1)C1CCCCC1 (centres undefined)	0	0	0	0	0	0	-
COCCN1CCCC(CNCc2cn(C)nc2-c2ccc(Oc3ccccc3)cc2)C1 (centres undefined)	0	91	0	0	0	0	0	MPTP abs DR=4.8;MPTP cs DR=0
COc1ccc(-c2csc(NC(=O)c3ccccc3F)n2)cc1	0	0	0	0	0	0	-
Cc1cc(Cl)c(S(=O)(=O)NC2CCCC2)cc1OCC(=O)NC1CCCCC1	0	80.1	0	0	0	0	71.5
CC1(C)C[C@H]2C3=CCC4[C@@]5(C)CC[C@H](O)[C@@](C)(CO)C5CC[C@@]4(C)[C@]3(C)C[C@@H](O)[C@@]2(CO)[C@@H](O)[C@@H]1O (some centres undefined)	0	0	0	0	0	0	-
Cc1sc(NC(=O)c2ccco2)c(C(c2ccc(F)cc2)N2CCN(C)CC2)c1C (centres undefined)	-	82	-	0	-	-	0
CCCCOc1ccc(Br)cc1/C(C)=N/NC1=NCCN1	0	67	0	0	0	0	92
SMILES	ADAM17 inh	MPTP block	proKLK7 act	Pemphigus Ab inh	ADAM10 inh	rCAG binder	MPTP counter	others
CC(=O)N1CCc2[nH]c3ccc(C)cc3c2C1	0	0	0	0	0	0	-
C[C@H]1CC[C@]2(O[C@@H](CCO)C[C@H](O)[C@H]2O)O1	0	0	0	0	0	0	-
COc1ccccc1-n1c(SCC(=O)N(C)C)nnc1-c1ccco1	0	0	0	0	0	0	-
COc1cc(N(C)C)ccc1C=c1c2ccccc2n2c1cc(-c1ccccc1)[n+]2C	0	56	0	0	0	0	77
COC(=O)CN1C(=O)N/C(=C/c2ccc(OC)cc2)C1=O	0	0	0	-	0	0	-
CN(C)c1ccc(C=c2c3ccccc3n3c2cc(-c2ccccc2)[n+]3C)cc1	0	58	0	-	0	0	75
O=C(NCc1cccc(Cl)c1)c1cc(COc2ccc3ncccc3c2)on1	0	104.7	0	0	0	0	92.0
CC1(C)CC(=O)C2=C(C1)NC1=C(C(=O)c3ccccc31)C2c1ccc(O)cc1 (centres undefined)	0	0	0	0	0	0	-
Cc1ccc(CNc2nc(C)nc3sc4c(c23)CCC4)cc1	0	62	0	-	0	0	81
CN(C)c1ccc(C=c2c3ccccc3n3c2c2c([n+]3C)CCCC2)cc1	0	65	0	0	0	0	76
COC(=O)c1ccc2nc(Nc3nc4ccc(F)cc4s3)sc2c1	0	89.2	0	0	0	0	71.7
O=C(COc1ccc2c(-c3ccccc3)cc(=O)oc2c1)Nc1cccnc1	0	85.2	0	0	0	0	86.6
CCOC(=O)C1=CCN(S(=O)(=O)c2ccccc2Br)C1c1ccc(Cl)cc1 (centres undefined)	0	-	0	-	0	0	-
COc1ccc(NC(=O)Cn2nnc(-c3ccccc3)c2COc2ccc(C(C)=O)cc2)cn1	0	0	0	-	0	0	-
CCN(CC(=O)Nc1ccc(NC(C)=O)cc1)C(=O)Cc1cccc2ccccc12	0	0	0	0	0	0	-
COc1ccc(S(=O)(=O)NC(=O)C2(C)CCN2C(=O)C2CCCCC2)cc1OC (centres undefined)	0	0	0	-	0	0	-
CCCCCCC(=O)NC1CCCCN(Cc2ccc(Cl)cc2)C1=O (centres undefined)	0	-	0	-	0	0	-
Cc1cc(Cl)c(S(=O)(=O)N2CCSCC2)cc1OCC(=O)NC1CCCCC1	0	85.8	0	-	0	0	85.2
CN(C)S(=O)(=O)c1cccc(NC(=O)CSc2ncnc3ccccc23)c1	0	84.2	0	0	0	0	66.4
